Data on 29 compounds can be found in PubChem BioAssay (EPA / NIEHS).

SMILES strings stand for the structures. The source made the active and inactive calls. Rule for the calls: active = hit-call score of the fitted dose curve at least 0.9, where 1 is the maximum; inactive = score below 0.9.

Usually AC50 stands for the midpoint of the concentration-response curve, whichever way the signal moves.

Read-out in one assay: Human Leukocyte Antigen - DR isotype (HLADR), HLA-DRA (gene 3122)
Put plainly: BSK_BE3C_HLADR: BioMAP Diversity Plus: BE3C Assay for Human Leukocyte Antigen - DR isotype (HLADR) Biomarker Activity (AID 2283032). Conditions: primary human bronchial epithelial cells; actives raise or lower the signal. In short, it runs like this:
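ELISA read-out of HLA-DR on human lung bronchial epithelial primary cells, measured 24 h post-dosing. Both increases and decreases were scored relative to DMSO vehicle.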
Turning to `COCCOC[C@H](CC1(C(=O)NC2CCC(C(=O)O)CC2)CCCC1)C(=O)Oc1ccc2c(c1)CCC2` (stereo partly drawn), the outcome was inactive.
On to `COc1cc(-c2nc(NC(=O)c3cc4cc(C)cc(C)c4n3CC(=O)O)sc2CCC2CCCCC2)c(OC)cc1Cl`, for which the AC50 was 1.25 µM (active).
As for `NCC1(Cc2noc(=O)[nH]2)CCCCC1`, the result was inactive.
Consider `CCCCC(CC)COC(=O)CC(C(=O)OCC(CC)CCCC)S(=O)(=O)O` (stereo not drawn), for which the concentration at half-maximal activity (AC50) was 7.52 µM (active).
With `CCOC(=O)CCC(=O)OCC`, the outcome was inactive.
Take `Nc1ccc(S(=O)(=O)c2ccc(N)cc2)cc1`: the result was inactive.
For the compound `CC(C)c1ccc(C(=O)N=C(N)N)cc1S(C)(=O)=O`, the result was inactive.
On to `CCCCCCOCCO`, for which the result was inactive.
The same measure, in the same setting: then `CC(CO)OC(C)CO` (stereo not drawn) (tested in a mixture with another compound), with “inactive”; and `COc1cc(C=O)ccc1O`, with “inactive”.
The same measure, in the same setting: to `c1cc(-c2ccncc2)ccn1` belongs “inactive”.
Turning to `CCNc1cccc(C)c1`, the result was inactive.
Regarding `CN1CCN(Cc2cc(-c3ccc4[nH]c(=O)oc4c3)co2)[C@@H](c2ccc(F)cc2)C1`, the outcome was inactive.
`Cc1nc(-c2ccc3c(c2)CCN(CCC2CCC(NC(=O)/C=C/c4ccc(F)cc4)CC2)CC3)no1` (stereo not drawn): the half-maximal activity concentration (AC50) was 12.8 µM (active).
As to `O=c1c(O)c(-c2ccc(O)c(O)c2)oc2cc(O)cc(O)c12`, the AC50 was 20 µM (active).
The same measure, in the same setting: to `CN[C@H]1CC[C@@H](c2ccc(Cl)c(Cl)c2)c2ccc(S(N)(=O)=O)cc21` belongs 31.4 µM (active).
As to `CCCCN(CCCC)CCCC`, the result was inactive.
`COC(=O)c1ccc(O)cc1`: the result was inactive.
Turning to `CC1=C(/C=C/C(C)=C/C=C/C(C)=C/CO)C(C)(C)CCC1`, the AC50 was 18 µM (active).
For the compound `CNC(=O)[C@H]1O[C@@H](n2cnc3c(NCc4cc(Cl)ccc4OCc4cc(C)no4)ncnc32)[C@H](O)[C@@H]1N`, the result was inactive.
For the compound `Cc1cc(=O)[nH]c(=S)[nH]1`, the result was inactive.
Consider `CCCCc1ccc2c(n1)[C@@H](c1ccc(OC)cc1C[C@H](C)C(=O)O)[C@H](C(=O)O)[C@H]2c1ccc2c(c1)OCO2`, for which the result was inactive.
With `FC(F)(F)C(F)(F)C(F)(F)C(F)(F)C(F)(F)C(F)(F)CCI`, the outcome was inactive.
With `C=CCOC(=O)c1ccccc1C(=O)OCC=C`, the outcome was inactive.
Consider `O=[N+]([O-])C(CO)(CO)CO`, for which the result was inactive.
Turning to `Oc1ccc2ccccc2c1N=Nc1ccccc1`, the outcome was inactive.
On the same count and under the same terms, to `O=C(N[C@@H](Cc1ccccc1)[C@@H](O)C(=O)N1C[C@@H](O)[C@@H](O)C1)c1cc2cc(Cl)ccc2[nH]1` belongs “inactive”; to `CCCCCCCCCCCCCCCC`, “inactive”.
In the case of `CCCCCCCCCCC`, the outcome was inactive.

Read-out in another assay: Vascular cell adhesion molecule 1 (VCAM1), VCAM1 (gene 7412)
Briefly: BSK_4H_VCAM1: BioMAP Diversity Plus: 4H Assay for Vascular cell adhesion molecule 1 (VCAM1) Biomarker Activity (AID 2283033).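 For outcome: cell-surface VCAM-1 protein measured by ELISA.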 The settings on record: primary human endothelial cells (HUVEC); actives raise or lower the signal. In short, it runs like this:
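ELISA read-out of VCAM-1 on human umbilical vein endothelium 24 hours after chemical dosing; gain or loss of signal was fitted relative to DMSO, with sulforhodamine B staining of parallel cultures flagging overt cytotoxicity.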
On to `COCCOC[C@H](CC1(C(=O)NC2CCC(C(=O)O)CC2)CCCC1)C(=O)Oc1ccc2c(c1)CCC2` (stereo partly drawn), for which the result was inactive.
`COc1cc(-c2nc(NC(=O)c3cc4cc(C)cc(C)c4n3CC(=O)O)sc2CCC2CCCCC2)c(OC)cc1Cl`: the AC50 is 4.36 µM (active).
As for `NCC1(Cc2noc(=O)[nH]2)CCCCC1`, the result was inactive.
`CCCCC(CC)COC(=O)CC(C(=O)OCC(CC)CCCC)S(=O)(=O)O` (stereo not drawn): the AC50 is 34.5 µM (active).
Take `CCOC(=O)CCC(=O)OCC`: the outcome was inactive.
As to `Nc1ccc(S(=O)(=O)c2ccc(N)cc2)cc1`, the result was inactive.
Turning to `CC(C)c1ccc(C(=O)N=C(N)N)cc1S(C)(=O)=O`, the result was inactive.
Regarding `CCCCCCOCCO`, the result was inactive.
`CC(CO)OC(C)CO` (stereo not drawn) (tested in a mixture with another compound): the result was inactive.
Consider `COc1cc(C=O)ccc1O`, for which the result was inactive.
The same measure, in the same setting: then `c1cc(-c2ccncc2)ccn1`, with “inactive”; and `CCNc1cccc(C)c1`, with “inactive”; and `CN1CCN(Cc2cc(-c3ccc4[nH]c(=O)oc4c3)co2)[C@@H](c2ccc(F)cc2)C1`, with “inactive”.
`Cc1nc(-c2ccc3c(c2)CCN(CCC2CCC(NC(=O)/C=C/c4ccc(F)cc4)CC2)CC3)no1` (stereo not drawn): the half-maximal activity concentration (AC50) is 9.3 µM (active).
The same measure, in the same setting: to `O=c1c(O)c(-c2ccc(O)c(O)c2)oc2cc(O)cc(O)c12` belongs 26.9 µM (active).
On to `CN[C@H]1CC[C@@H](c2ccc(Cl)c(Cl)c2)c2ccc(S(N)(=O)=O)cc21`, for which the half-maximal activity concentration (AC50) is 17.3 µM (active).
As to `CCCCN(CCCC)CCCC`, the outcome was inactive.
Consider `COC(=O)c1ccc(O)cc1`, for which the outcome was inactive.
With `CC1=C(/C=C/C(C)=C/C=C/C(C)=C/CO)C(C)(C)CCC1`, the half-maximal activity concentration (AC50) is 31.1 µM (active).
In the case of `CNC(=O)[C@H]1O[C@@H](n2cnc3c(NCc4cc(Cl)ccc4OCc4cc(C)no4)ncnc32)[C@H](O)[C@@H]1N`, the result was inactive.
As for `Cc1cc(=O)[nH]c(=S)[nH]1`, the outcome was inactive.
Still for that read-out and setting: then `CCCCc1ccc2c(n1)[C@@H](c1ccc(OC)cc1C[C@H](C)C(=O)O)[C@H](C(=O)O)[C@H]2c1ccc2c(c1)OCO2`, with “inactive”; and `FC(F)(F)C(F)(F)C(F)(F)C(F)(F)C(F)(F)C(F)(F)CCI`, with “inactive”; and `C=CCOC(=O)c1ccccc1C(=O)OCC=C`, with “inactive”.
In the case of `O=[N+]([O-])C(CO)(CO)CO`, the outcome was inactive.
In the case of `Oc1ccc2ccccc2c1N=Nc1ccccc1`, the AC50 was 0.386 µM (active).
Turning to `O=C(N[C@@H](Cc1ccccc1)[C@@H](O)C(=O)N1C[C@@H](O)[C@@H](O)C1)c1cc2cc(Cl)ccc2[nH]1`, the outcome was inactive.
As to `CCCCCCCCCCCCCCCC`, the outcome was inactive.
Turning to `CCCCCCCCCCC`, the result was inactive.
